Assay results published in PubChem BioAssay.
Activity calls are given as the source filed them.

What was measured:
[1] = E. coli DRC41 culture turbidity changes, primary screen, E. coli filamentation inducer project, strain DRC41, OD650, 48 h (AID 1152);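 note: E. coli MC1000 strain DRC41 lacking acrAB efflux pump and sulA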; conditions: E. coli DRC41 (acrAB sulA), higher = more signal, called active from +8 up or from −8 down
[2] = small-molecule binders of probe aLefty1, primary screen, biochemical, small-molecule microarray, 635/667 nm fluorescence (AID 1153); conditions: higher = more signal;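 note: score merges spot fluorescence with signal-to-noise ratio from the scanned slide images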
[3] = PSAC antagonists in infected red cells, primary screen, cell-based, P. falciparum Indochina, OD700, 1 h (AID 1154); conditions: P. falciparum Indochina infected RBC osmotic lysis, higher = more signal, called active from +8 up or from −8 down
[4] = PSAC antagonists in infected red cells, primary screen, cell-based, P. falciparum Indochina, OD700, 2 h (AID 1155);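 note: lysis reports solute entry through the parasite surface anion channel PSAC; channel blockers reduce lysis of infected cells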; conditions: P. falciparum Indochina infected erythrocytes, osmotic lysis OD700; higher = more signal, called active from +8 up or from −8 down
[5] = osmotic lysis modulators in infected erythrocytes, primary screen, PSAC antagonist project, cell-based, P. falciparum Indochina, OD700, 3 h (AID 1156); conditions: higher = more signal, called active from +8 up or from −8 down
[6] = PSAC antagonists in infected red cells, primary screen, cell-based, P. falciparum Indochina, OD700, 18 h (AID 1157); conditions: P. falciparum Indochina infected erythrocytes, osmotic lysis OD700, 18 h; higher = more signal, called active from +8 up or from −8 down
[7] = modulators of S6 phosphorylation in cells, primary screen, cell-based, A549, cytoblot, luminescence, serum-stimulated (AID 1158); conditions: A549 phospho-S6 cytoblot, 5 h, higher = more signal;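 note: serum-stimulated A549 lung adenocarcinoma cells; signal is phosphorylated S6 detected by cytoblot immunostaining with HRP secondary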
[8] = molecular target: NADPH oxidase 2 (Homo sapiens) (UniProt P04839); test: NOX2-dependent H2O2 signal modulators, primary screen, NOX inhibitor project, cell-based, HEK293-NOX2, PMA-stimulated, Amplex Red fluorescence (AID 1159); conditions: 45 min, higher = more signal, called active from +8 up or from −8 down; note: test concentration not given here
[9] = molecular target: NADPH oxidase 4 (Homo sapiens) (UniProt Q9NPH5); test: NOX4-dependent H2O2 signal modulators, primary screen, NOX inhibitor project, cell-based, HEK293-NOX4, tetracycline-induced, Amplex Red fluorescence (AID 1160); conditions: 45 min, higher = more signal, called active from +8 up or from −8 down
[10] = molecular target: NADPH oxidase 5 (Homo sapiens) (UniProt Q96PH1); test: NOX5-dependent H2O2 signal modulators, primary screen, NOX inhibitor project, cell-based, HEK293-NOX5, Amplex Red fluorescence (AID 1161); conditions: HEK293-NOX5, ionomycin, 45 min, higher = more signal
[11] = A549 cell viability effects, profiling panel, calcein-AM fluorescence, 48 h, basal (AID 1162); conditions: higher = more signal; note: test concentration not given here
[12] = adipocyte viability effects, profiling panel, cell-based, 3T3-L1 adipocytes, calcein-AM fluorescence, 48 h, basal (AID 1163); conditions: 3T3-L1 adipocytes viability, higher = more signal; note: test concentration not given here
[13] = HepG2 cell viability effects, profiling panel, calcein-AM fluorescence, 48 h, basal (AID 1164); conditions: higher = more signal; note: test concentration not given here
[14] = MM1S cell viability effects, profiling panel, calcein-AM fluorescence, 48 h, basal (AID 1165); conditions: higher = more signal;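 note: viability of MM1S multiple myeloma cells under basal unstimulated conditions; test concentration not given here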
[15] = basal RPMI8226 viability, no added stimulus, profiling panel, cell-based, calcein-AM fluorescence, 48 h, PK04 Diversity Set (AID 1166); conditions: RPMI8226 myeloma viability, higher = more signal;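 note: cells grown under basal conditions without added stimulus; test concentration not given here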
[16] = basal HepG2 mitochondrial membrane potential changes, profiling panel, cell-based, JC-1 fluorescence, 24 h, 100 nL compound (AID 1167); conditions: higher = more signal; note: test concentration not given here
[17] = basal 3T3-L1 adipocyte mitochondrial potential changes, profiling panel, cell-based, JC-1 fluorescence, 3T3-L1 adipocytes, 24 h, 100 nL compound (AID 1168); conditions: JC-1 mitochondrial fluorescence, higher = more signal, called active from +8 up or from −8 down; note: test concentration not given here
[18] = basal RPMI8226 mitochondrial membrane potential changes, profiling panel, cell-based, JC-1 fluorescence, 24 h, 100 nL compound (AID 1169); conditions: RPMI8226 myeloma, JC-1 mitochondrial potential fluorescence, higher = more signal; note: test concentration not given here
[19] = basal MM1S mitochondrial membrane potential changes, profiling panel, cell-based, JC-1 fluorescence, 24 h, 100 nL compound (AID 1170); conditions: higher = more signal; note: test concentration not given here
[20] = A549 lung cancer cell viability effects, profiling panel, resazurin fluorescence, 24 h, PK04 Diversity Set (AID 1171); conditions: higher = more signal, called active from +8 up or from −8 down; note: test concentration not given here

Chain of NADPH oxidase 5 (Homo sapiens) (Q96PH1 whole entry, looked up): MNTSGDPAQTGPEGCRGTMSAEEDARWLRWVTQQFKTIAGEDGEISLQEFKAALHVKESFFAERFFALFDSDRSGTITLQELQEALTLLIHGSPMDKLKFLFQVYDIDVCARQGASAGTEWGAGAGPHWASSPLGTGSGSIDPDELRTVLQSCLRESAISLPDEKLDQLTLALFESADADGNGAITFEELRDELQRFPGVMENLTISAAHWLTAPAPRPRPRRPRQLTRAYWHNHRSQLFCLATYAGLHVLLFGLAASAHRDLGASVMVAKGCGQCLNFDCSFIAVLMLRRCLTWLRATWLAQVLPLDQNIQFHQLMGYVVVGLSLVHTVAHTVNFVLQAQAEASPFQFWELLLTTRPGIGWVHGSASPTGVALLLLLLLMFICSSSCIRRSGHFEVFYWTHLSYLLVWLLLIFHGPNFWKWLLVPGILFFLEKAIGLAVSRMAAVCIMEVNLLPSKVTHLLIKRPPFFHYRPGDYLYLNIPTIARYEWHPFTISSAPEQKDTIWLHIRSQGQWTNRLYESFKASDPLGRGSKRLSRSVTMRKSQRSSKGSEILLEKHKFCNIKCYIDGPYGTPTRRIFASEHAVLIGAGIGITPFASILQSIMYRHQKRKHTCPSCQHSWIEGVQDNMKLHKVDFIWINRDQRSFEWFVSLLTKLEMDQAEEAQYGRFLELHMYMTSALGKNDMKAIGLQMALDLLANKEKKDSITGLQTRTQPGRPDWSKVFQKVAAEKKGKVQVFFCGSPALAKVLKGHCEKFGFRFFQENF
Chain of NADPH oxidase 2 (Homo sapiens) (P04839 whole entry, looked up): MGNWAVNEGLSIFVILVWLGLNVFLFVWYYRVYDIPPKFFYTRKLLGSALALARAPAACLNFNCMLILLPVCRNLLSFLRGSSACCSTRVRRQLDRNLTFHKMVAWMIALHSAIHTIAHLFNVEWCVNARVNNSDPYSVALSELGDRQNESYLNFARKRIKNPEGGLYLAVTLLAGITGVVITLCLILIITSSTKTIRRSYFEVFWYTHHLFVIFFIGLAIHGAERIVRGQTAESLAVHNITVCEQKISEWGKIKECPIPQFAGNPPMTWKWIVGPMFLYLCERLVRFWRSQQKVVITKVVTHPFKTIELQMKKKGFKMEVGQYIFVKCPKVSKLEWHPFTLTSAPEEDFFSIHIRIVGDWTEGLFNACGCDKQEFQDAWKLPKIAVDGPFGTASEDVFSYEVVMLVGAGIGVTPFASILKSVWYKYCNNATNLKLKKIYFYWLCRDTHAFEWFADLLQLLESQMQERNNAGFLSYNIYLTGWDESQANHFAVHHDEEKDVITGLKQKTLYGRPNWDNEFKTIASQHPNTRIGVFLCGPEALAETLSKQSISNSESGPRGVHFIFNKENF
Chain of NADPH oxidase 4 (Homo sapiens) (Q9NPH5 whole entry, looked up): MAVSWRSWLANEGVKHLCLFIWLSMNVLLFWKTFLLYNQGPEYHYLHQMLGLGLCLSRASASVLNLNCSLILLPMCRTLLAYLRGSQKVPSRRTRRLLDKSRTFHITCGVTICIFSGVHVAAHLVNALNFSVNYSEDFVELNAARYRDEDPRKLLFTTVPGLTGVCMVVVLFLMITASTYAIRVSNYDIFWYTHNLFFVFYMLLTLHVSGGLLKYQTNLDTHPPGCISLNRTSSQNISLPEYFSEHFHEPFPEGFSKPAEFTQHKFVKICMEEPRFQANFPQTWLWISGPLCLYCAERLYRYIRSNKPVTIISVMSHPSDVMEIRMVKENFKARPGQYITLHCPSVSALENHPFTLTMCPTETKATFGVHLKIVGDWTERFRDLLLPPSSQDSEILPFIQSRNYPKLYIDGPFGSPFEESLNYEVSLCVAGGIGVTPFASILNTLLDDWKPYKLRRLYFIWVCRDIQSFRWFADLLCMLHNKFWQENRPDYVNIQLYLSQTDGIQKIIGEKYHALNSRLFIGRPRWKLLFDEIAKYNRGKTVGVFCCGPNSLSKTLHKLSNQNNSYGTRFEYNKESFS

Row | SMILES | z-score [1] | composite z-score [2] | z-score [3] | z-score [4] | z-score [5] | z-score [6] | z-score [7] | z-score [8] | z-score [9] | z-score [10] | z-score [11] | z-score [12] | z-score [13] | z-score [14] | z-score [15] | z-score [16] | z-score [17] | z-score [18] | z-score [19] | z-score [20]
1 | CC(C)C[C@@H]1NC(=O)[C@@H]2C[C@H](C(=O)NCCCCCNC(=O)CS)[C@H](c3ccc(O)cc3)N2C1=O | 2.03 (inactive) | 0.165 | 0.625 (inactive) | -0.37 (inactive) | 0.768 (inactive) | -0.73 (inactive) | 2.48 | -1.18 (inactive) | -1.35 (inactive) | -3.05 | 0.161 | 2.21 | -0.787 | -0.263 | -0.782 | -0.63 | -0.195 (inactive) | 0.393 | -1.1 | 0.16 (inactive)
2 | C=CCN1C(=O)[C@@]2(O[C@@H](CCO)[C@H]([Si](C)(C)c3ccc(OC)cc3)[C@H]2C)c2cc(N3CCCCC3=O)ccc21 | 0.424 (inactive) | 0.102 | 23.8 (active) | 7.85 (inactive) | -0.302 (inactive) | 1.9 (inactive) | 1.44 | -1.63 (inactive) | -0.258 (inactive) | -0.607 | -0.816 | 0.146 | -4.51 | -2.69 | -4.05 | -1.44 | -0.0545 (inactive) | -1.01 | -1.75 | -2.04 (inactive)
3 | CC1C2C(CCCO)=CC(C3C(=O)N(C(N)=O)C(=O)C23)N1Cc1cccc(OC(F)(F)F)c1 (stereo not given) | -0.114 (inactive) | 0.0982 | 0.376 (inactive) | 0.0112 (inactive) | -0.308 (inactive) | 0.0624 (inactive) | -0.207 | 0.217 (inactive) | 0.509 (inactive) | 0.107 | -0.846 | -0.528 | 0.192 | -0.486 | 0.244 | -0.632 | -0.795 (inactive) | 0.787 | -0.547 | -0.13 (inactive)
4 | CCOC(=O)C1=C[C@@H](C(C)(C)C)N(S(=O)(=O)c2ccc(C)cc2)[C@H]1c1ccc(OC)cc1 | -0.0371 (inactive) | 0.235 | 1.44 (inactive) | 1.11 (inactive) | 0.457 (inactive) | 0.71 (inactive) | -0.454 | -1.67 (inactive) | 0.244 (inactive) | 1.65 | 0.279 | -0.276 | -0.778 | -1.04 | -1.23 | 4.09 | -0.305 (inactive) | -0.589 | -0.676 | 2.62 (inactive)
5 | COc1ccc([Si](C)(C)[C@H]2[C@H](CCO)O[C@@]3(C(=O)N(Cc4ccccc4)c4ccc(NC(=O)[C@H](C)O)cc43)[C@@H]2C)cc1 | -0.0149 (inactive) | 0.013 | 10.8 (active) | 2.73 (inactive) | 0.0811 (inactive) | 1.43 (inactive) | 0.0757 | -0.699 (inactive) | 0.488 (inactive) | 1.66 | -1.88 | -1.49 | -4.52 | -2.62 | -4.31 | -2.86 | 0.364 (inactive) | -0.961 | -2.39 | -3.18 (inactive)
6 | [N-]=[N+]=Nc1ccccc1C[C@@]1(C(=O)NCc2ccccc2)N=C(c2ccc(OCCCO)cc2)O[C@@H]1c1ccccc1 | 0.0295 (inactive) | 1.43 | 27.6 (active) | 17.3 (active) | 1.4 (inactive) | 2.09 (inactive) | 0.308 | -1.67 (inactive) | -0.0758 (inactive) | -1.1 | -1.36 | 0.902 | -1.78 | -2.51 | -3.76 | 1.45 | -0.739 (inactive) | -1.3 | -0.738 | 0.808 (inactive)
7 | Cc1ccc(S[C@]2(C(=O)NC3CC3)CC(=O)N(C3Cc4ccccc4C3)[C@@H]2c2ccc(CO)cc2I)cc1 | 0.933 (inactive) | 0.227 | 5.18 (inactive) | 0.943 (inactive) | 0.202 (inactive) | 0.254 (inactive) | -0.256 | 1.94 (inactive) | -2.66 (inactive) | 1.41 | 0.828 | 0.689 | 0.193 | -2.21 | -1.9 | -0.24 | -0.411 (inactive) | -0.502 | -0.499 | 0.395 (inactive)
